In PubChem BioAssay one finds inhibition data, which are given here for 40 compounds.

Structures are written as SMILES. Activity calls are given as the source filed them. No rule for the calls is given here.

In this assay the target is Pantothenate synthetase (Mycobacterium tuberculosis (strain ATCC 25618 / H37Rv)) (UniProt P9WIL5). Put plainly: Recombinant Mtb pantothenate synthetase (PanC) inhibitors, coupled enzyme, confirmatory (AID 375).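 Also: 0% = full reaction with vehicle and 100% = no enzyme background.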 Particulars: coupled enzyme assay; at 10 µM, active compounds read high.
Chain of Pantothenate synthetase (Mycobacterium tuberculosis (strain ATCC 25618 / H37Rv)) (P9WIL5 whole entry, looked up): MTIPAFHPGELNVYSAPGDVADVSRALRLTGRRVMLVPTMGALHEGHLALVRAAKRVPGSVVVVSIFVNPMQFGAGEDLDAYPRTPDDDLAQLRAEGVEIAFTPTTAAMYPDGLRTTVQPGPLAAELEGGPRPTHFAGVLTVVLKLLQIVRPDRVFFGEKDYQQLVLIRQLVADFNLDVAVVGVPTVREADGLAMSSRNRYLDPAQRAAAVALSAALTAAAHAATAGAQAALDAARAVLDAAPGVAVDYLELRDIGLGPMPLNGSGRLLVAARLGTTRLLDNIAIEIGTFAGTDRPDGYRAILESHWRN
Take `CCNCCNC(=O)c1c(O)c2ccccc2n(CC)c1=O`: the inhibition (commonly how much of the control response was suppressed) is 0% (inactive).
For `Cc1cc(C)n(-c2ccc(N3CCOCC3)nn2)n1`, the inhibition was 0% (inactive).
Regarding `Cc1ccc(S(=O)(=O)CCc2nnc(NC(=O)c3cnccn3)s2)cc1`, the inhibition was 8% (inactive).
Regarding `CCOc1ccc(CNC(=O)C2CCCN(S(C)(=O)=O)C2)cc1OC` (stereo not given), the inhibition was 0% (inactive).
For the compound `COc1ccccc1OCc1ccc(C(=O)OCC2CCCO2)o1` (stereo not given), the inhibition is 0% (inactive).
In the case of `COc1ccc(OC(C)C(=O)N2CC(C)OC(C)C2)cc1` (stereo not given), the inhibition was 10% (inactive).
Take `CC(C)Oc1cccc(-c2cc(C(=O)N3CCN(S(C)(=O)=O)CC3)c3ccccc3n2)c1`: the inhibition was 5% (inactive).
In the case of `CC(C)C(=O)Nc1ccc(C(=O)NCc2cccnc2)cc1`, the inhibition is 0% (inactive).
Consider `CC1CCCCN1CCNS(=O)(=O)c1ccc2c(c1)oc(=O)n2C` (stereo not given), for which the inhibition is 0% (inactive).
Consider `Cc1ccc2nc3c(cc2c1)CN(Cc1ccco1)C(=NCC1CCCO1)S3` (stereo not given), for which the inhibition was 0% (inactive).
As for `COc1ccc2cc([C@H](C)C(=O)O)ccc2c1`, the figure is 0% (inactive); as for `CCOC(=O)c1[nH]nc(-c2c(O)cc(C)cc2O)c1-c1csc(C)n1`, 0% (inactive).
Regarding `CC(CCc1ccccc1)NC(=O)CSc1nc(N)cc(N)n1` (stereo not given), the inhibition is 0% (inactive).
`CCCCNC(=O)Nc1ccnn1C1CCCCC1`: the inhibition is 1% (inactive).
Regarding `COC(=O)Cn1c(=O)c2c(nc(Br)n2CC(=O)OC)n(C)c1=O`, the inhibition was 0% (inactive).
Consider `O=C(OCCN1C(=O)c2ccccc2C1=O)c1ccc(S(=O)(=O)N2CCCCCC2)cc1`, for which the inhibition was 0% (inactive).
`Cc1cc(NC(=O)c2ccc(Cl)cc2)no1`: the inhibition was 0% (inactive).
The value for `O=C(NCN1CCCCC1)c1cnccn1` was 0% (inactive); that for `C=C(C)COc1ccc(-c2nc(N)ncc2Oc2ccccc2OCC)c(O)c1` was 1% (inactive); that for `CCCCn1nnnc1SCC(=O)N1CCN(C(=O)c2ccco2)CC1` was 0% (inactive).
As for `CN(Cc1nc(-c2ccncc2)no1)S(=O)(=O)c1ccccc1`, the inhibition is 6% (inactive).
`CCOC(=O)Cc1nn2c(=O)cc(C)nc2s1`: the inhibition is 0% (inactive).
For `Cc1ccc(NC(=O)c2oc3ccc(S(=O)(=O)N4CCOCC4)cc3c2C)cc1C`, the inhibition is 3% (inactive).
For the compound `Cc1noc(C)c1CSc1ccccc1C(=O)N1CCN(c2ccccc2)CC1`, the inhibition was 0% (inactive).
As to `CN(C)S(=O)(=O)Nc1ccc(Br)cc1F`, the inhibition was 0% (inactive).
As for `CC(C)(C)NCC(O)c1cc(O)cc(O)c1` (stereo not given), the figure is 0% (inactive).
Take `CC(CC(=O)NC1CCSC1=O)c1ccccc1` (stereo not given): the inhibition was 0% (inactive).
Consider `CC(C)N(C(=O)CSc1nnc(-c2cc3ccccc3cc2O)n1Cc1ccco1)C(C)C`, for which the inhibition is 1% (inactive).
In the case of `Cc1cc(NC(=O)C2=C(O)c3ccccc3S(=O)(=O)N2C)no1`, the inhibition was 0% (inactive).
`Cc1ccc(CNC(=O)c2coc(=O)c3ccccc23)o1`: the inhibition was 0% (inactive).
Take `COc1ccc(C2=CC(=O)OC3(CCCCC3)O2)cc1`: the inhibition was 0% (inactive).
With `O=C(Nc1ccccc1C(=O)N1CCOCC1)C1COc2ccccc2O1` (stereo not given), the inhibition is 0% (inactive).
Consider `O=C(CSc1nnnn1C1CCCC1)Nc1cccc(NC(=O)c2ccco2)c1`, for which the inhibition is 5% (inactive).
As for `Clc1ccc(Cc2nn3c(-c4ccncc4)nnc3s2)cc1`, the figure is 0% (inactive); as for `Cc1ccc(C)c(N2CCN(Cc3nnnn3C3CCCCC3)CC2)c1`, 1% (inactive); as for `Cc1nc2ccc(C(=O)c3ccccc3)cc2[nH]1`, 0% (inactive).
As for `O=S(=O)(Nc1ccn(-c2ccccc2)n1)c1ccc(Br)cc1`, the figure is 0% (inactive); as for `Cc1ccccc1OCc1nc2ccccc2c(=O)n1/N=C/c1ccco1`, 0% (inactive); as for `COc1ccc(C2/C(=C(/O)c3ccc(OC(C)C)cc3)C(=O)C(=O)N2CCCN2CCOCC2)cc1` (stereo not given), 0% (inactive).
For the compound `NC(=O)c1c(-c2ccccc2)oc2ccc(O)cc12`, the inhibition is 0% (inactive).
